Shown are actives, neighbours in structure and some others; about 10% of the full set was active somewhere.
HP1b chromo inh – blocks HP1-beta chromodomain binding to methylated histone tails. AlphaScreen HP1-beta / biotin-H3K9me3 peptide binding. Potency, µM (titrated, usually from 114 µM), for inactives: at the top dose activity change, negative = inhibition, usual class: inhibitors. 390,000 tested, 0.56% active. AID 540317; further: potency means the concentration at half of the fitted maximal effect; nearly all actives have a fitted effect of over 70% in size
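Compound inhibition of the preformed complex between 50 nM HP1-beta and 50 nM biotinylated H3K9me3 peptide was read by AlphaScreen. Buffer was PBS pH 7.4 with 0.01% Tween-20. Incubations ran 30 min at room temperature, with 10 ug/mL donor/acceptor beads.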
Six1-Eya2 inh – Six1/Eya2 interaction inhibition. 360,000 tested, 0.56% active. activity change, % (test concentration not listed). Q15475+O00167. AlphaScreen GST-Six1/His-Eya2 binding, biochemical; active compounds read low; in the data active means activity change below about -65%; inconclusive means mostly about -30% to -63%; further: on the % scale 0 is the no-effect control and ±100 the full control effect
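Six1/Eya2 binding was read as AlphaScreen signal after compounds were pinned into GST-Six1 plus His-tagged Eya2 (5X stock 250/500 nM) in pH 8.0 Tris/NaCl/TCEP buffer, beads added, then incubated 1 h, 37 C, dark.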
G9a block – G9a (human) methyltransferase inhibition; Q96KQ7; Potency, µM (highest dose often 102 µM), without a hit: at the highest dose activity, negative = inhibition, hits mostly inhibitors; 350,000 tested, 8.8% active; AID 504332; G9a H3K9 monomethylation, AlphaScreen, 2 h; further: potency means the concentration at half of the fitted maximal effect; on the % scale 0 is the no-effect control and ±100 the full control effect; nearly all actives have a fitted effect of over 75% in size
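G9a (20 nM) was preincubated 15 min with compound, then reacted 2 h at room temperature with 500 nM biotin-H3K9 peptide and 20 µM SAM. Monomethyl-H3K9 detected by AlphaScreen using anti-H3K9me1 antibody.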
JMJD2A Tudor inh – JMJD2A Tudor domain (human) inhibition | O75164 | AlphaScreen JMJD2A-Tudor / H3K4me3 peptide binding | Potency, µM (doses to about 114 µM), for inactives: at the top dose activity change, negative = inhibition, most hits filed as inhibitors | 390,000 tested, 4.4% active; further: potency means the concentration at half of the fitted maximal effect; on the % scale 0 is the no-effect control and ±100 the full control effect; nearly all actives have a fitted effect of over 50% in size
Target sequence (O75164 whole entry, looked up, the tested form may be a part): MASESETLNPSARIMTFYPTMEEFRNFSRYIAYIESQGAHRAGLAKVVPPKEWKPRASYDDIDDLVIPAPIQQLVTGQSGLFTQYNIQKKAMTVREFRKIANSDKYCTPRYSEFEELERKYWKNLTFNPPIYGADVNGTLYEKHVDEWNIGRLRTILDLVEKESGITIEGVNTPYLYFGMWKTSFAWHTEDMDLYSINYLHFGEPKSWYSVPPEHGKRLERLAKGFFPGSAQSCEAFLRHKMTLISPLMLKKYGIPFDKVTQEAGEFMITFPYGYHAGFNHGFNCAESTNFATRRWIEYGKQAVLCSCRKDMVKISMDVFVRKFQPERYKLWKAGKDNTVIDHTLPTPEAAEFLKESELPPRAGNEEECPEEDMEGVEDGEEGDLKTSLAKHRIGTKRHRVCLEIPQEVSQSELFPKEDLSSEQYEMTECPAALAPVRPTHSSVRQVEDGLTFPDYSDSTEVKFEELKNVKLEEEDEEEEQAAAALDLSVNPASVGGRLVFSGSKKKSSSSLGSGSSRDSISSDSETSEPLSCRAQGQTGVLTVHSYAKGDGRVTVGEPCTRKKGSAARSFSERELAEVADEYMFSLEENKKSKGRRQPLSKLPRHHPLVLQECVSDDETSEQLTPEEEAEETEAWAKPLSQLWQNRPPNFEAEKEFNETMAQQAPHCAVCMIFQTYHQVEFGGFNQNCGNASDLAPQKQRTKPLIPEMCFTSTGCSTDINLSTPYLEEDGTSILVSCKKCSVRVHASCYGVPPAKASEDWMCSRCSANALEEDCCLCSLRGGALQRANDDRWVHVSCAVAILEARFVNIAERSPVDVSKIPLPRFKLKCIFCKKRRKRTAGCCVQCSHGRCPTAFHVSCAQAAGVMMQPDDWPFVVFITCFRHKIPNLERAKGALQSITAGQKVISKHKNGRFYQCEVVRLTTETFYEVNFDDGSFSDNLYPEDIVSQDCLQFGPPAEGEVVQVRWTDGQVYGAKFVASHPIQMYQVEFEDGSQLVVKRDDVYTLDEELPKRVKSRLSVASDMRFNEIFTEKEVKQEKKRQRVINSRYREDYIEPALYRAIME
CtBP-E1A blk – blocks the CtBP interaction with E1A; AlphaScreen GST-E1A/His-CtBP binding, 1536-well; active compounds read low; 340,000 tested, 0.49% active; activity change, % (no concentration beside the values); in the data active means activity change below about -65%; inconclusive means mostly about -30% to -63%; further: on the % scale 0 is the no-effect control and ±100 the full control effect
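AlphaScreen with 125 nM GST-E1A and 125 nM His-CtBP (5X stocks) in Tris pH 8.0, 300 mM NaCl, BSA, Tween 20, TCEP. Compounds preincubated 2 h at 37 deg C, then glutathione donor/nickel acceptor beads added for 1 h at 37 deg C in dark.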
BAZ2B inh – BAZ2B (human) inhibition; AlphaScreen BAZ2B-H3K14Ac peptide displacement; 360,000 tested, 4.4% active; Potency, µM (series often up to 114 µM), inactives show at the highest dose activity change, negative = inhibition, usual class: inhibitors; Q9UIF8; AID 504333; further: potency means the concentration at half of the fitted maximal effect; on the % scale 0 is the no-effect control and ±100 the full control effect; nearly all actives have a fitted effect of over 60% in size
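Inhibition is scored as reduced AlphaScreen emission. The BAZ2B/b-H3(5-23)K14Ac complex (50 nM each) in PBS pH 7.4, 0.01% Tween-20 meets compound (up to 110 uM) for 30 min at RT before bead addition.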
* hit, by the source's call; [ ] = dose if it differs, or a comment. Unless noted, the call rests on the fitted dose curve; in most records, active means well fitted inhibition curve with a large enough effect; inconclusive means small, poorly fitted or top-dose-only effect; inactive means no such curve, though single readings can be large or run the other way.

Results for COc1ccc(-n2c(Cc3cccn3C)nnc2SCC(=O)Nc2ccccc2)cc1 ?
HP1b chromo inh: -18.3%; Six1-Eya2 inh: -8.8; G9a block: 28.2µM*; JMJD2A Tudor inh: inconclusive; CtBP-E1A blk: -10.4; BAZ2B inh: inconclusive

What do the screens show for `COc1ccc(CNc2nc3ccccc3n2C)c(OC)c1`?
HP1b chromo inh: 22.2%; Six1-Eya2 inh: 0.0; G9a block: 10.9%; JMJD2A Tudor inh: -11.3%; CtBP-E1A blk: 5.3; BAZ2B inh: -9.9%

Results for Cn1c(=O)nc2n(Cc3ccccc3)c3ccccc3cc-2c1=O ?
HP1b chromo inh: 13.8%; Six1-Eya2 inh: -6.3; G9a block: 8.91µM*; JMJD2A Tudor inh: -10.5%; CtBP-E1A blk: 9.1; BAZ2B inh: 2.1%

How did Cc1nc2nc(SCC(=O)N3CCOCC3)nn2c(C)c1Cc1c(F)cccc1Cl do in these assays?
HP1b chromo inh: 27.0%; Six1-Eya2 inh: 0.3; G9a block: 22.4µM*; JMJD2A Tudor inh: -14.6%; CtBP-E1A blk: -5.6; BAZ2B inh: 1.2%

Results for O=C(C[n+]1cc(Br)cc2ccccc21)c1ccc(Cl)cc1 ?
HP1b chromo inh: -20.1%; Six1-Eya2 inh: 0.3; G9a block: 50.1µM*; JMJD2A Tudor inh: inconclusive; CtBP-E1A blk: -10.6; BAZ2B inh: -29.0%

How did O=c1c(O[C@@H]2O[C@H](CO)[C@H](O)[C@H](O)[C@H]2O)c(-c2ccc(O)c(O)c2)oc2cc(O)cc(O)c12 do in these assays?
G9a block: 12.6µM*; BAZ2B inh: inconclusive

Results for Cc1nc2cc(NC(=O)NCc3ccco3)ccc2n1C ?
HP1b chromo inh: 14.8%; Six1-Eya2 inh: 0.0; G9a block: -25.0%[59 µM]; JMJD2A Tudor inh: -21.4%; CtBP-E1A blk: 1.6; BAZ2B inh: -6.5%

What do the screens show for `CCOC(=O)CCc1c(C)nc(SCCCn2c(=O)[nH]c3ccccc32)c(C#N)c1C`?
HP1b chromo inh: 25.0%; Six1-Eya2 inh: -2.3; G9a block: inconclusive; JMJD2A Tudor inh: 28.2µM*; CtBP-E1A blk: 6.6; BAZ2B inh: -2.4%

Results for COCCCNC(=O)CSc1nc(-c2ccc(OC)cc2)[nH]c1-c1ccc(OC)cc1 ?
HP1b chromo inh: 1.4%; G9a block: -6.8%[59 µM]; JMJD2A Tudor inh: -29.8%; BAZ2B inh: -33.9%

Results for CC1CN(C(=O)c2ccccc2)c2ccccc2NC1=O (stereo unspecified) ?
HP1b chromo inh: 41.1%; Six1-Eya2 inh: 5.8; G9a block: -13.0%[59 µM]; JMJD2A Tudor inh: 0.7%; CtBP-E1A blk: 4.6; BAZ2B inh: 12.7%

How did Cn1c(=O)cc(SCC(=O)NCCc2ccc(Cl)cc2)c2cc(Cl)ccc21 do in these assays?
HP1b chromo inh: 21.1%; G9a block: 2.3%[59 µM]; JMJD2A Tudor inh: -5.7%; BAZ2B inh: -4.9%

Results for O=C(Nc1nncs1)c1cc(-c2ccco2)nc2ccccc12 ?
HP1b chromo inh: 3.1%; Six1-Eya2 inh: inconclusive; JMJD2A Tudor inh: inconclusive; CtBP-E1A blk: -5.0

What do the screens show for `O=C(NCc1ccc(Cl)cc1)C1CCN(S(=O)(=O)c2cc([N+](=O)[O-])ccc2Cl)CC1`?
HP1b chromo inh: 17.8%; Six1-Eya2 inh: -14.4; G9a block: 44.7µM*; JMJD2A Tudor inh: 3.0%; BAZ2B inh: 9.1%

How did O=C(O)CSC1CC(=O)N(c2ccc(Cl)cc2)C1=O (stereo unspecified) do in these assays?
HP1b chromo inh: 32.1%; Six1-Eya2 inh: 2.4; G9a block: inconclusive; JMJD2A Tudor inh: -29.4%; CtBP-E1A blk: -5.2; BAZ2B inh: -26.3%

Results for CCOC(=O)C1CCCN(CCc2ccccc2)C1 (stereo unspecified) ?
HP1b chromo inh: -32.9%; Six1-Eya2 inh: 2.1; G9a block: 39.8µM*; JMJD2A Tudor inh: 25.1µM*; CtBP-E1A blk: -0.3; BAZ2B inh: inconclusive

How did CCNc1nc(NC(C)C)nc(N(C#N)CCOc2ccccc2)n1 do in these assays?
HP1b chromo inh: 55.6%; Six1-Eya2 inh: 3.5; G9a block: 12.6µM*; JMJD2A Tudor inh: -9.1%; CtBP-E1A blk: -0.2; BAZ2B inh: 12.6%

How did CC(=O)Nc1ccc(OCc2cccc(C3Nc4ccccc4C(=O)N3Cc3ccco3)c2)cc1 (stereo unspecified) do in these assays?
JMJD2A Tudor inh: 89.1µM*

Results for O=C(c1ccncc1)N1CCN(C2CCCCC2)CC1 ?
HP1b chromo inh: inconclusive; Six1-Eya2 inh: 14.0; G9a block: 15.8µM*; JMJD2A Tudor inh: 1.12µM*; CtBP-E1A blk: -0.9; BAZ2B inh: 50.1µM*

How did Cc1ccc(OCc2nc(-c3ccccn3)n[nH]2)cc1 do in these assays?
HP1b chromo inh: 50.7%; Six1-Eya2 inh: -91.8*; G9a block: 70.8%[59 µM]; JMJD2A Tudor inh: 20µM*; CtBP-E1A blk: -98.1*; BAZ2B inh: 3.98µM*

What do the screens show for `COc1ccc(CNC(=O)Cc2ccc(NC(=O)N3CCCCc4ccccc43)cc2)cc1`?
HP1b chromo inh: 5.8%; G9a block: 9.0%[59 µM]; JMJD2A Tudor inh: -21.7%; BAZ2B inh: -10.9%

Results for COC(=O)C1=C[C@@H](C(=O)OC)C2C3=C(C(=O)[C@@]2(C)NC(=O)c2ccccc2)[C@H](c2ccccc2)[C@@H]2C(=O)N(c4ccccc4)C(=O)[C@@H]2[C@@H]3C1 (stereo partly specified) ?
HP1b chromo inh: 37.7%; JMJD2A Tudor inh: -20.7%

Results for CN1CCN(Cc2nc3c([nH]2)c(=O)[nH]c(=O)n3C)CC1 ?
HP1b chromo inh: -2.3%; Six1-Eya2 inh: 3.5; G9a block: inconclusive; JMJD2A Tudor inh: 10µM*; CtBP-E1A blk: 4.8; BAZ2B inh: -3.7%

Results for CCOc1cc(/C=C\[N+](=O)[O-])ccc1OCC(=O)N1CCOCC1 ?
HP1b chromo inh: 9.1%; Six1-Eya2 inh: 5.4; G9a block: 10µM*; JMJD2A Tudor inh: 6.2%; CtBP-E1A blk: -0.1; BAZ2B inh: 0.4%

What do the screens show for `COC(=O)C[C@H]1CC[C@@H](NS(=O)(=O)c2ccc(C)cc2)[C@@H](CO)O1`?
Six1-Eya2 inh: 3.2; CtBP-E1A blk: 4.3

What do the screens show for `Cc1nc(Nc2ccc(Cl)cc2)c(C#N)c(=O)[nH]1`?
HP1b chromo inh: 18.4%; Six1-Eya2 inh: -1.0; G9a block: -3.7%; JMJD2A Tudor inh: -11.5%; CtBP-E1A blk: -4.2; BAZ2B inh: -6.5%

Results for CSCC[C@H](NC(=O)Cc1c(C)c2cc3c4c(oc3cc2oc1=O)CCCC4)C(=O)O ?
HP1b chromo inh: 31.7%; Six1-Eya2 inh: -6.3; G9a block: 44.7µM*; JMJD2A Tudor inh: -18.8%; BAZ2B inh: -9.7%

High-throughput results from PubChem BioAssay.
